Measurements: ChEMBL document CHEMBL1157539, “Thousands of chemical starting points for antimalarial lead identification” (Nature, 2010)

The compounds below were run on HepG2 (assay: GSK_TCMDC: Percent inhibition of human HepG2 cell line. Test compounds present at 10uM.).
Type: functional

Structure (SMILES) | Inhibition [%]
COc1ccc(S(=O)(=O)NCC2CCCN(CCCCCNC(=O)/C=C/c3ccc(Cl)c(Cl)c3)C2)cc1 (stereo not given) | 53
Cc1ccc(C(C#N)c2ccc3c(C(F)(F)F)cc(C(F)(F)F)nc3n2)cc1 (stereo not given) | 14
CC(C)(C)c1ccc2[nH]c(-c3ccc(C(=O)NC4CCN(Cc5ccccc5)CC4)s3)nc2c1 | 24
Cc1[nH]c2ccccc2c1C(=O)C(C)Sc1nnc(-c2ccccc2Br)[nH]1 (stereo not given) | 0
COc1cc(Cc2cnc(N)nc2N)cc(OCc2cccc(C(=O)O)c2)c1OC.Cl | 8
O=C(c1cccc(-c2ccc(-c3nc4cc(C(F)(F)F)ccc4[nH]3)cc2)c1)N1CCCCC1CN1CCC(O)C1 (stereo not given) | 19
O=C(Nc1ccnc(-c2cccnc2)n1)c1cc(C(F)(F)F)cc(C(F)(F)F)c1 | 22
COc1cc(C)ccc1S(=O)(=O)N1CCCCC(c2ccc(C(F)(F)F)cc2)=N1 | 16
Cl.c1ccc(Cn2nnnc2-c2cccc(Nc3ccnc4cc(-c5nccs5)ccc34)c2)cc1 | 51
CN(C(=O)Nc1ccc(F)cc1)C1CCN(CCCCCNC(=O)/C=C/c2ccc(Cl)c(Cl)c2)CC1 | 38
